Experimental findings from PubChem BioAssay (NCI) are described below.

Holding throughout (assay): NCI-60 one-dose screen, 48 h (100 = growth as untreated, 0 = no growth, -100 = all killed)
Common to all, as to conditions: 10 µM unless noted

In test [1] the test system is SR leukemia.
Test [2] deals with RPMI-8226 leukemia.
In test [3] the test system is OVCAR-8 ovarian.
Test [4] relates to OVCAR-5 ovarian.
Test [5] has as its system OVCAR-4 ovarian.
Test [6] relates to SK-OV-3 ovarian.
The subject of test [7] is IGROV1 ovarian.
For test [8], the system named is OVCAR-3 ovarian.
The test system of test [9] is HS 578T breast.
In test [10] the test system is NCI/ADR-RES ovarian.
Test [11] relates to T-47D breast.
For test [12], the system named is BT-549 breast.
Test [13] relates to MDA-MB-435 melanoma.
The subject of test [14] is SW-620 colon.
For test [15], the system named is MCF7 breast.
Test [16] concerns HCT-116 colon.
The subject of test [17] is HCC-2998 colon.
In test [18] the test system is KM12 colon.

The panel holds about 83,000 compounds, 20% with a hit somewhere; the sample as a whole holds those more often.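 For each line, cells grew in 96-well plates with the test compound present at a single concentration for 48 hours.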 A number with no mark means an inactive call. Activity calls are given as the source filed them. How the source made its calls: active means growth percent below 10; inactive means the rest.

`C[C@@H]1CC[C@@H]2[C@@H]1[C@H](OC(=O)/C=C/c1ccccc1)[C@]1(c3ccccc3)C[C@@H](NC(=O)CO)[C@@]2(C)O1`: the growth is 90.4% in [1]; 92.2% in test [2]; 93.9% in test [3]; 98.5% in test [4]; 97.2% in [5]; 90.4% in test [6]. Further, the growth in test [7] was 102%; in [8], 108%; in test [9], 92%; in test [10], 93%; in [11], 93.3%; in [12], 114%. Moreover, the growth in test [13] was 100%; in test [14], 104%; in test [15] it was 79.4%; in test [16], 100%; in test [17], 104%; in test [18], 94.8%.
Regarding `COc1ccc(-c2cc3cnc4ccccc4c3oc2=O)cc1`, the growth was 74.6% in test [1]; 102% in test [2]; 105% in test [3]; 101% in test [4]; 103% in [5]; 93.9% in test [6]. The growth was 106% in [7]; 106% in test [8]; 100% in test [9]; 102% in test [10]; 87.1% in test [11]; 101% in test [12]. Moreover, the growth in test [13] is 98.6%; in [14], 95.8%; in test [15], 86.9%; in [16], 93.3%; in test [17], 89.2%; in test [18], 103%.
For `Cc1ccc(S(=O)(=O)OC[C@@]2(C)CC[C@]3(C)CC[C@]4(C)C(=CC[C@@H]5[C@@]6(C)CCCNC(C)(C)[C@@H]6CC[C@]54C)[C@@H]3C2)cc1`, the growth in test [1] is -39.3% (active); in test [2] it was -57.8% (active); in test [3] it was -50.2% (active); in test [4], -84% (active); in test [5], -78.5% (active); in [6] it was 75.2%. Further, the growth in test [7] was -84.9% (active); in test [8] it was -95.8% (active); in test [9], -20% (active); in [10], -65.8% (active); in [11], -82.8% (active); in [12], 76.5%. In addition, the growth in test [13] was -89.9% (active); in test [14], -81.9% (active); in test [15], -61.6% (active); in test [16] it was -80.6% (active); in test [17], -92.3% (active); in [18], -91.7% (active).
For the compound `C=C(C)[C@@H]1CC[C@]2(C)[C@H](CC(=O)N[C@H]3[C@@H]4C[C@](C)(C(=O)OC)CC[C@]4(C)CC[C@]32C)[C@@]1(C)CCC#N`, the growth in test [1] is 41.8%; in test [2], 48.3%; in test [3], 78.7%; in [4], 91.6%; in test [5] it was 76.7%; in test [6], 97.4%. In addition, the growth in test [7] is 95.2%; in [8], 79.7%; in test [9], 93.4%; in test [10], 86.6%; in test [11] it was 63.6%; in test [12] it was 72.1%. Moreover, the growth in [13] was 87.8%; in test [14] it was 93%; in test [15], 73.8%; in [16] it was 72.2%; in test [17], 100%; in [18], 79.6%.
As for `CCNC(=O)Oc1ccc(/C(=C(/C)Cc2ccc(OC)cc2)c2ccc(OCCN(CC)CC)cc2)cc1`, the growth in [1] is -55.3% (active); in [2], -14.8% (active); in [3], 74.8%; in test [4] it was 89.9%; in test [5], 69.4%; in [6], 88.6%. The growth was 74.7% in test [7]; 50.7% in test [8]; 45.9% in test [9]; 78.1% in [10]; 27.4% in test [11]; 80.5% in test [12]. Also, the growth in test [13] was 40.5%; in test [14], 45.2%; in test [15], 18.3%; in test [16], 30.9%; in test [17] it was 59.7%; in test [18] it was 62.2%.
For the compound `Cc1ccc2[nH]c(=S)[nH]c(=O)c2c1`, the growth in test [1] is 90.7%; in test [2], 109%; in test [3] it was 104%; in test [4] it was 107%; in test [5], 102%; in test [6], 105%. For the same compound, the growth is 103% in test [7]; 105% in test [8]; 104% in test [9]; 104% in test [10]; 89% in test [11]; 101% in test [12]. Also, the growth is 101% in test [13]; 103% in test [14]; 99.8% in test [15]; 101% in test [16]; 98.2% in test [17]; 100% in test [18].
In the case of `COc1cc(/C=C2\C(=O)N(CCCCn3c4ccccc4c(=O)c4ccccc43)c3ccccc32)cc(OC)c1O`, the growth in test [1] is 14.7%; in test [2], 35.2%; in [3], 50.1%; in test [4], 91%; in [5], 56.1%; in test [6], 97.1%. The growth is 52.3% in [7]; 31.6% in [8]; 68.8% in test [9]; 48.6% in [10]; 66.1% in [11]; 51.1% in test [12]. For the same compound, the growth in test [13] was 6.24% (active); in test [14], 47.4%; in [15] it was 22.8%; in test [16], 57.6%; in [17], 92.4%; in [18], 58.4%.
